Laboratory results as given in the supplement of paper PMC8728848.
About 410 targets per protein were measured; listed, in parts, are those with the strongest signals and a random draw of the rest.

B1: CBM32-1 (Clostridium perfringens) (protein)
chain: MGSSHHHHHHSSGLVPRGSHMASGVEITEGVTVTAKGNTEGNTADLAIDGDLSTYWESSNDYKWIEVDLGGIYELSKIEIFNKDEAVYKYNIYASEDGENFNKIAYKNNDNVSDSNGNVHTIDNVRAGKIRIDVVQNSNSDRVNIAEINVFG
B2: Epa1 (Candida glabrata), Q6FUW5_CANGA (protein)
chain: MILNPALFLNKCVCIYTTLILLLLTNGGYATSSNDISLASKDPTTFPLGCSPDITTPKKGLSMELYSYDFRKKGSYPCWDAAYLDPNYPRTGYKSHRLLAKVDGVTGNINFYYHATKGCTPQLGHLPASYNYPKPLTMTNFTMLLYGYFRPKVTGFHTFTISADDLLFVNFGAGNAFDCCRRDSSADHFGNYQAYAIWGSKTAKDELTVHLDAGVYYPIRLFYNNREYDGALSFTFKTESNENTVSDFSEYFFSLDDTEEGCPGLISYDSSCASVKTSKIIGIDYHTETPNENLVPITKTIYHLGIPCTGTTTTPLCGSGFYDPLANKCVTINTSSTSSVTKTTSHTTSKEVSFHSSISSQKTLIPKSIPSPYGPIKSQSIPTEMETSSEISSSEYAFSDVISTPSHSPYTKKHSSLNSSSYTSTVIHSLTSYSISQGIFSTSLSEQNITSKSSTDKFSTATSMSNSITQSSIIISQSSTNNENYTTTSMHTSSDKISTETLNNSISTTTSILFSNSSTILKNNTTIISSDKDTHYHPVNPTIVCSTNKTEIICASITQPSISNSNNHWSSSVLRFNSTTVRSTLPSSAGSNETSINVPFSSSTESNASTSSTSTSNSKTVRSTLPSSAGSNETSINVPFSSSTESNTSTSSTSTSNSKTVRSTLPSSAGSNETSINVPFSSSTESNASTSSTSTSNSKTVRSTPFSSAGIIMTSLSQRNNKSASSYASSNSKCYNTADSCRKVHSTPSYLLTSSYTSEGVDYDCSLVSTKLKINDTNCLNNKHTTKSCLKTSVTTTIPTLEIKTARKSSSNTIGLHSYPTSSPNKSISSAPIIGYISSFKTIKTASPSYQTSDLTTITTITSLNNPGSTAVENTHESNDKSRKTSSNDISSKHSVIKETKDAVESSNKSHQTNTLKCSSIIIASSSHNSYESLGGTTLTLTLSKVYSPQNNDTLPFLEISEVNPSRTVLPESSKMMQYLTSTEERNKTARNTIATNIVSISTFHFEGEGNAIRMGYTQLLLMLIGIIVMNIGT

Assays:
Assay in all cases: glycan array binding signal (z-score within array); higher = stronger binding
Details in all cases: glycan notation: IUPAC condensed, linker removed
[1] = biological target: Fuc(a1-2)Gal(b1-3)GalNAc(b1-3)Gal(a1-4)Gal(b1-4)Glc
In short: (§1)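 From the Consortium for Functional Glycomics database, 3228 arrays were curated, keeping only those whose protein sequence was available. Binding is given as a within-array Z-score averaged across arrays sharing a protein sequence and across linkers. Negative Z-scores can be read as non-binding.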

[2] = biological target: Fuc(a1-2)[GalNAc(a1-4)]Gal(b1-4)GlcNAc
In short: as §1

[3] = biological target: Fuc(a1-3)[Gal(b1-4)]GlcNAc(b1-4)Gal(b1-4)[Fuc(a1-3)]GlcNAc
In short: as §1

[4] = biological target: Fuc(a1-3)[Gal3S(b1-4)]GlcNAc
In short: as §1

Gal(b1-3)GlcNAc = biological target: Gal(b1-3)GlcNAc
In short: as §1

[5] = biological target: Gal(b1-4)GlcNAc(b1-3)Gal(b1-4)GlcNAc(b1-3)Gal(b1-4)GlcNAc
In short: as §1

Gal3S(b1-4)Glc6S = biological target: Gal3S(b1-4)Glc6S
In short: as §1

Gal3S6S(b1-4)GlcNAc6S = biological target: Gal3S6S(b1-4)GlcNAc6S
In short: as §1

Gal6S(b1-4)Glc = biological target: Gal6S(b1-4)Glc
In short: as §1

Gal6S(b1-4)Glc6S = biological target: Gal6S(b1-4)Glc6S
In short: as §1

GalNAc(a1-3)GalNAc = biological target: GalNAc(a1-3)GalNAc
In short: as §1

Glc(a1-6)Glc(a1-6)Glc = biological target: Glc(a1-6)Glc(a1-6)Glc
In short: as §1

[6] = biological target: GlcNAc(b1-4)GlcNAc(b1-4)GlcNAc(b1-4)GlcNAc(b1-4)GlcNAc
In short: as §1

Kdn(a2-3)Gal(b1-4)GlcNAc = biological target: Kdn(a2-3)Gal(b1-4)GlcNAc
In short: as §1

[7] = biological target: Neu5Ac(a2-3)Gal(b1-4)GlcNAc(b1-2)Man(a1-3)[GlcNAc(b1-2)Man(b1-4)GlcNAc(b1-2)Man(a1-6)]Man(b1-4)GlcNAc(b1-4)GlcNAc
In short: as §1

[8] = biological target: Neu5Ac(a2-6)Gal(b1-4)GlcNAc(b1-3)Gal(b1-4)[Fuc(a1-3)]GlcNAc(b1-3)Gal(b1-4)[Fuc(a1-3)]GlcNAc
In short: as §1

[9] = biological target: Neu5Ac(a2-8)Neu5Ac(a2-3)[GalNAc(b1-4)]Gal(b1-4)Glc
In short: as §1

[10] = biological target: Fuc(a1-2)Gal(b1-4)GlcNAc6S
In short: as §1

[11] = biological target: Fuc(a1-2)Gal6S(b1-4)GlcNAc
In short: as §1

[12] = biological target: Fuc(a1-2)[Gal(a1-3)]Gal(b1-3)GlcNAc
In short: as §1

[13] = biological target: Fuc(a1-2)[GalNAc(a1-3)]Gal(b1-4)GlcNAc
In short: as §1

Gal(a1-3)GlcNAc = biological target: Gal(a1-3)GlcNAc
In short: as §1

Gal(a1-4)Gal(b1-4)Gal = biological target: Gal(a1-4)Gal(b1-4)Gal
In short: as §1

Gal(a1-4)Gal(b1-4)GalNAc = biological target: Gal(a1-4)Gal(b1-4)GalNAc
In short: as §1

Gal(a1-6)Glc = biological target: Gal(a1-6)Glc
In short: as §1

Gal(b1-3)Gal = biological target: Gal(b1-3)Gal
In short: as §1

[14] = biological target: Gal(b1-3)[Fuc(a1-4)]GlcNAc(b1-3)Gal(b1-4)GlcNAc
In short: as §1

[15] = biological target: Gal(b1-3)[Neu5Ac(b2-6)]GlcNAc
In short: as §1

[16] = biological target: Gal(b1-4)GalNAc(b1-3)[Fuc(a1-2)]Gal(b1-4)GlcNAc
In short: as §1

[17] = biological target: Gal(b1-4)GlcNAc(b1-3)GalNAc
In short: as §1

[18] = biological target: Gal(b1-4)GlcNAc(b1-6)[Gal(b1-3)]GlcNAc
In short: as §1

Gal4S(b1-4)GlcNAc = biological target: Gal4S(b1-4)GlcNAc
In short: as §1

[19] = biological target: GlcNAc(b1-4)[GlcNAc(b1-6)]GalNAc
In short: as §1

[20] = biological target: Neu5Ac(a2-3)Gal(b1-3)GalNAc
In short: as §1

[21] = biological target: Neu5Ac(a2-3)Gal(b1-4)GlcNAc(b1-3)Gal(b1-4)[Fuc(a1-3)]GlcNAc
In short: as §1

[22] = biological target: Neu5Ac(a2-3)Gal(b1-4)GlcNAc(b1-6)[Gal(b1-3)]GalNAc
In short: as §1

[23] = biological target: Neu5Ac(a2-3)Gal6S(b1-4)GlcNAc
In short: as §1

[24] = biological target: Neu5Gc(a2-3)Gal(b1-4)GlcNAc
In short: as §1

Binder	glycan array binding signal (z-score) [1]	glycan array binding signal (z-score) [2]	glycan array binding signal (z-score) [3]	glycan array binding signal (z-score) [4]	glycan array binding signal (z-score) (Gal(b1-3)GlcNAc)	glycan array binding signal (z-score) [5]	glycan array binding signal (z-score) (Gal3S(b1-4)Glc6S)	glycan array binding signal (z-score) (Gal3S6S(b1-4)GlcNAc6S)	glycan array binding signal (z-score) (Gal6S(b1-4)Glc)	glycan array binding signal (z-score) (Gal6S(b1-4)Glc6S)	glycan array binding signal (z-score) (GalNAc(a1-3)GalNAc)	glycan array binding signal (z-score) (Glc(a1-6)Glc(a1-6)Glc)	glycan array binding signal (z-score) [6]	glycan array binding signal (z-score) (Kdn(a2-3)Gal(b1-4)GlcNAc)	glycan array binding signal (z-score) [7]	glycan array binding signal (z-score) [8]	glycan array binding signal (z-score) [9]	glycan array binding signal (z-score) [10]	glycan array binding signal (z-score) [11]	glycan array binding signal (z-score) [12]	glycan array binding signal (z-score) [13]	glycan array binding signal (z-score) (Gal(a1-3)GlcNAc)	glycan array binding signal (z-score) (Gal(a1-4)Gal(b1-4)Gal)	glycan array binding signal (z-score) (Gal(a1-4)Gal(b1-4)GalNAc)	glycan array binding signal (z-score) (Gal(a1-6)Glc)	glycan array binding signal (z-score) (Gal(b1-3)Gal)	glycan array binding signal (z-score) [14]	glycan array binding signal (z-score) [15]	glycan array binding signal (z-score) [16]	glycan array binding signal (z-score) [17]	glycan array binding signal (z-score) [18]	glycan array binding signal (z-score) (Gal4S(b1-4)GlcNAc)	glycan array binding signal (z-score) [19]	glycan array binding signal (z-score) [20]	glycan array binding signal (z-score) [21]	glycan array binding signal (z-score) [22]	glycan array binding signal (z-score) [23]	glycan array binding signal (z-score) [24]
B1	-0.205	0.059	0.331	-0.283	-0.333	0.889	3.21	5.08	0.513	4.39	-0.173	-0.279	5.14	-0.439	3.77	0.193	-0.358	–	–	–	–	–	–	–	–	–	–	–	–	–	–	–	–	–	–	–	–	–
B2	-0.549	–	–	–	–	–	–	-0.544	–	2.71	–	–	–	–	–	–	–	1.65	-0.128	-0.553	-0.557	0.208	0.374	1.29	0.344	2.4	1.75	0.26	2.42	2.41	2.48	-0.551	-0.556	-0.547	-0.553	1.96	-0.557	-0.549
